# Laboratory results as given in the supplement of paper PMC8253809.
# Tested on: DIPGX29 (H3.3 K27M diffuse intrinsic pontine glioma line)
# Assay: growth inhibition (% activity, log2 RLU normalised to DMSO / staurosporine); higher = more growth inhibition
# Conditions: 33 µM
# Procedure, shortened: (§1)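 On Geltrex-coated 384-well plates, pHGG cell lines and H9-derived neural stem cells were grown with approved drugs pinned in at a single final concentration of about 33 μM, in triplicate, for 7 days at 37 °C, 5% CO2. Per-plate normalisation of log2-transformed CellTiter-Glo luminescence to % activity between solvent and positive control wells followed. Each growth-inhibition value is the median over the replicates.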
row,SMILES,growth inhibition [%]
1,Cc1ccc(-c2cc(C(F)(F)F)nn2-c2ccc(S(N)(=O)=O)cc2)cc1,0.436
2,CC(C)(C)C(=O)OCOP(=O)(COCCn1cnc2c(N)ncnc21)OCOC(=O)C(C)(C)C,7.13
3,NCCNCCNCCNCCN,1.8
4,CC(=O)[C@H]1CC[C@H]2[C@@H]3CC=C4C[C@@H](O)CC[C@]4(C)[C@H]3CC[C@]12C,-0.784
5,CC[C@H](C)C(=O)O[C@H]1C[C@@H](C)C=C2C=C[C@H](C)[C@H](CC[C@@H]3C[C@@H](O)CC(=O)O3)[C@H]21,6.68
6,CC(C)/N=c1\cc2n(-c3ccc(Cl)cc3)c3ccccc3nc-2cc1Nc1ccc(Cl)cc1,12.5
7,COc1ccc(O)cc1,-0.0157
8,C[C@@H](NCCCc1cccc(C(F)(F)F)c1)c1cccc2ccccc12,8.61
9,NCCS(=O)(=O)O,0.304
10,CC(=O)SCC(Cc1ccccc1)C(=O)NCC(=O)OCc1ccccc1 (stereo not drawn),1.1
11,O=C(O)C1=CO[C@@H](O[C@@H]2O[C@H](CO)[C@@H](O)[C@H](O)[C@H]2O)[C@@H]2C(CO)=CC[C@H]12,-3.84
12,O=C1[C@H](CC[C@H](O)c2ccc(F)cc2)[C@@H](c2ccc(O)cc2)N1c1ccc(F)cc1,0.15
13,CCCCC(=O)N(Cc1ccc(-c2ccccc2-c2nnn[nH]2)cc1)[C@H](C(=O)O)C(C)C,-2.21
14,O=c1[nH]cc(F)c(=O)[nH]1,5.88
15,CN(C)C/C=C/C(=O)Nc1cc2c(Nc3ccc(F)c(Cl)c3)ncnc2cc1O[C@H]1CCOC1,21.1
16,COc1cc(C(=O)NS(=O)(=O)c2ccccc2C)ccc1Cc1cn(C)c2ccc(NC(=O)OC3CCCC3)cc12,-0.736
17,c1ccc(CN(CC2=NCCN2)c2ccccc2)cc1,1.93
18,CC(C)CN(C[C@@H](O)[C@H](Cc1ccccc1)NC(=O)O[C@H]1CCOC1)S(=O)(=O)c1ccc(N)cc1,-0.715
19,COc1cccc2c1C(=O)c1c(O)c3c(c(O)c1C2=O)C[C@@](O)(C(C)=O)C[C@@H]3O[C@H]1C[C@H](N)[C@H](O)[C@H](C)O1,55.5
20,CCOc1ccc2ccccc2c1C(=O)N[C@@H]1C(=O)N2[C@@H]1SC(C)(C)[C@@H]2C(=O)O,-3.12

row,SMILES,growth inhibition [%]
1,CCOc1nc2cccc(C(=O)OCc3oc(=O)oc3C)c2n1Cc1ccc(-c2ccccc2-c2noc(=O)[nH]2)cc1,0.179
2,COc1ccc2c(c1)c(CC(=O)OCC(=O)O)c(C)n2C(=O)c1ccc(Cl)cc1,4.7
3,N[C@@H]1CONC1=O,1.31
4,O=C(O)c1ccc(-n2nc(-c3ccccc3O)nc2-c2ccccc2O)cc1,-3.59
5,CCCCCCNC(=O)n1cc(F)c(=O)[nH]c1=O,5.51
6,C=C1/C(=C\C=C2/CCC[C@]3(C)[C@@H]([C@H](C)CCCC(C)C)CC[C@@H]23)C[C@@H](O)C[C@@H]1O,-0.46
7,COc1cc2nccc(Oc3ccc(NC(=O)C4(C(=O)Nc5ccc(F)cc5)CC4)cc3)c2cc1OC,2.36
8,Nc1cccc2c1C(=O)N(C1CCC(=O)NC1=O)C2=O (stereo not drawn),0.275
9,CCOC(=O)C1=C[C@@H](OC(CC)CC)[C@H](NC(C)=O)[C@@H](N)C1,-0.948
10,Nc1nc2c(ncn2COC(CO)CO)c(=O)[nH]1,-0.593
11,O=C(c1ccc(OCCN2CCCCC2)cc1)c1c(-c2ccc(O)cc2)sc2cc(O)ccc12,8.18
12,CC[C@@H]1C(=O)OC[C@@H]1Cc1cncn1C,-0.467
13,C=C[C@H]1CN2CC[C@H]1C[C@H]2[C@H](O)c1ccnc2ccc(OC)cc12,2.06
14,CCN1CCN(c2cc(-c3ccc(F)cc3)c3c(n2)CCCCCC3)CC1,9.89
15,Cc1cc2c(cc1S(N)(=O)=O)S(=O)(=O)CCC2,0.849
16,C[C@@H]1CN(c2c(F)c(N)c3c(=O)c(C(=O)O)cn(C4CC4)c3c2F)C[C@H](C)N1,0.694
17,Cn1c(CNc2ccc(C(=N)N)cc2)nc2cc(C(=O)N(CCC(=O)O)c3ccccn3)ccc21,0.681
18,CCN(CC)CCOc1ccc(C(=C(Cl)c2ccccc2)c2ccccc2)cc1,26.6
19,C[C@@H]1O[C@@H]1P(=O)(O)O,-0.0235

# Tested on: DIPGX37 (H3.3 K27M diffuse intrinsic pontine glioma line)
# Assay: as above
# Conditions: 33 µM
# Procedure, shortened: as §1
row,SMILES,growth inhibition [%]
1,Cc1ccc(-c2cc(C(F)(F)F)nn2-c2ccc(S(N)(=O)=O)cc2)cc1,-3.87
2,CC(C)(C)C(=O)OCOP(=O)(COCCn1cnc2c(N)ncnc21)OCOC(=O)C(C)(C)C,8.8
3,NCCNCCNCCNCCN,3.32
4,CC(=O)[C@H]1CC[C@H]2[C@@H]3CC=C4C[C@@H](O)CC[C@]4(C)[C@H]3CC[C@]12C,-0.0978
5,CC[C@H](C)C(=O)O[C@H]1C[C@@H](C)C=C2C=C[C@H](C)[C@H](CC[C@@H]3C[C@@H](O)CC(=O)O3)[C@H]21,-1.93
6,CC(C)/N=c1\cc2n(-c3ccc(Cl)cc3)c3ccccc3nc-2cc1Nc1ccc(Cl)cc1,10.3
7,COc1ccc(O)cc1,0.851
8,C[C@@H](NCCCc1cccc(C(F)(F)F)c1)c1cccc2ccccc12,3.26
9,NCCS(=O)(=O)O,1.36
10,CC(=O)SCC(Cc1ccccc1)C(=O)NCC(=O)OCc1ccccc1 (stereo not drawn),2.25
11,O=C(O)C1=CO[C@@H](O[C@@H]2O[C@H](CO)[C@@H](O)[C@H](O)[C@H]2O)[C@@H]2C(CO)=CC[C@H]12,-2.61
12,O=C1[C@H](CC[C@H](O)c2ccc(F)cc2)[C@@H](c2ccc(O)cc2)N1c1ccc(F)cc1,-1.79
13,CCCCC(=O)N(Cc1ccc(-c2ccccc2-c2nnn[nH]2)cc1)[C@H](C(=O)O)C(C)C,-1.28
14,O=c1[nH]cc(F)c(=O)[nH]1,-2.07
15,CN(C)C/C=C/C(=O)Nc1cc2c(Nc3ccc(F)c(Cl)c3)ncnc2cc1O[C@H]1CCOC1,8.76
16,COc1cc(C(=O)NS(=O)(=O)c2ccccc2C)ccc1Cc1cn(C)c2ccc(NC(=O)OC3CCCC3)cc12,1.77
17,c1ccc(CN(CC2=NCCN2)c2ccccc2)cc1,1.36
18,CC(C)CN(C[C@@H](O)[C@H](Cc1ccccc1)NC(=O)O[C@H]1CCOC1)S(=O)(=O)c1ccc(N)cc1,-0.112
19,COc1cccc2c1C(=O)c1c(O)c3c(c(O)c1C2=O)C[C@@](O)(C(C)=O)C[C@@H]3O[C@H]1C[C@H](N)[C@H](O)[C@H](C)O1,56.5
20,CCOc1ccc2ccccc2c1C(=O)N[C@@H]1C(=O)N2[C@@H]1SC(C)(C)[C@@H]2C(=O)O,-0.795

row,SMILES,growth inhibition [%]
1,CCOc1nc2cccc(C(=O)OCc3oc(=O)oc3C)c2n1Cc1ccc(-c2ccccc2-c2noc(=O)[nH]2)cc1,-1.86
2,COc1ccc2c(c1)c(CC(=O)OCC(=O)O)c(C)n2C(=O)c1ccc(Cl)cc1,5.04
3,N[C@@H]1CONC1=O,-0.333
4,O=C(O)c1ccc(-n2nc(-c3ccccc3O)nc2-c2ccccc2O)cc1,-2.58
5,CCCCCCNC(=O)n1cc(F)c(=O)[nH]c1=O,0.97
6,C=C1/C(=C\C=C2/CCC[C@]3(C)[C@@H]([C@H](C)CCCC(C)C)CC[C@@H]23)C[C@@H](O)C[C@@H]1O,2.45
7,COc1cc2nccc(Oc3ccc(NC(=O)C4(C(=O)Nc5ccc(F)cc5)CC4)cc3)c2cc1OC,6.14
8,Nc1cccc2c1C(=O)N(C1CCC(=O)NC1=O)C2=O (stereo not drawn),2
9,CCOC(=O)C1=C[C@@H](OC(CC)CC)[C@H](NC(C)=O)[C@@H](N)C1,0.933
10,Nc1nc2c(ncn2COC(CO)CO)c(=O)[nH]1,2.32
11,O=C(c1ccc(OCCN2CCCCC2)cc1)c1c(-c2ccc(O)cc2)sc2cc(O)ccc12,-0.349
12,CC[C@@H]1C(=O)OC[C@@H]1Cc1cncn1C,1.71
13,C=C[C@H]1CN2CC[C@H]1C[C@H]2[C@H](O)c1ccnc2ccc(OC)cc12,3.05
14,CCN1CCN(c2cc(-c3ccc(F)cc3)c3c(n2)CCCCCC3)CC1,1.2
15,Cc1cc2c(cc1S(N)(=O)=O)S(=O)(=O)CCC2,2.86
16,C[C@@H]1CN(c2c(F)c(N)c3c(=O)c(C(=O)O)cn(C4CC4)c3c2F)C[C@H](C)N1,1.71
17,Cn1c(CNc2ccc(C(=N)N)cc2)nc2cc(C(=O)N(CCC(=O)O)c3ccccn3)ccc21,3.45
18,CCN(CC)CCOc1ccc(C(=C(Cl)c2ccccc2)c2ccccc2)cc1,11.7
19,C[C@@H]1O[C@@H]1P(=O)(O)O,-0.548
